Sfp PPTase inh = qHTS Assay for Inhibitors of Bacillus subtilis Sfp phosphopantetheinyl transferase (PPTase); 310,000 compounds, 3.5% hits; AID 1490, 2009; Biochemical Sfp PPTase activity, qHTS; Potency, µM, for the others: largest response in the series, negative = inhibition, actives largely listed as inhibitors;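 further: the enzyme is Sfp with the accession as filed and its product quenches rhodamine fluorescence; 0% = enzyme reaction without inhibitor and -100% = no enzyme wells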
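Buffer: 50 mM Hepes-Na pH 7.6, 10 mM MgCl2, 0.01% Nonidet P-40, 0.01% BSA. Enzyme 15 nM, pre-exposed to compound 15 min; substrates then added and fluorescence change tracked over 30 min.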
HP1b chromo inh = HTS for Inhibitors of HP1-beta Chromodomain Interactions with Methylated Histone Tails; AID 540317, 2011; AlphaScreen HP1-beta / biotin-H3K9me3 peptide binding; 390,000 compounds, 0.56% hits; Potency, µM (doses to about 114 µM), inactives show at the top dose activity change, negative = inhibition, usual class: inhibitors; Chromobox protein homolog 1 (Homo sapiens), P83916; further: nearly all actives have a fitted effect of over 70% in size
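Compound inhibition of the preformed complex between 50 nM HP1-beta and 50 nM biotinylated H3K9me3 peptide was read by AlphaScreen. Buffer was PBS pH 7.4 with 0.01% Tween-20. Incubations ran 30 min at room temperature, with 10 ug/mL donor/acceptor beads.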
JMJD2A Tudor inh = qHTS Assay for Inhibitors of JMJD2A-Tudor Domain; Lysine-specific demethylase 4A (Homo sapiens), O75164; AlphaScreen JMJD2A-Tudor / H3K4me3 peptide binding; Potency, µM (doses to about 114 µM), for the others: top-dose activity change, negative = inhibition, actives largely listed as inhibitors; 390,000 compounds, 4.4% hits; AID 504339, 2011; further: on the % scale 0 is the no-effect control and ±100 the full control effect; nearly all actives have a fitted effect of over 50% in size
BAZ2B block = qHTS Assay for Inhibitors of BAZ2B | AlphaScreen BAZ2B-H3K14Ac peptide displacement | Bromodomain adjacent to zinc finger domain protein 2B (Homo sapiens), Q9UIF8 | Potency, µM (doses to about 114 µM), for inactives: at the highest dose activity change, negative = inhibition, actives largely listed as inhibitors | 360,000 compounds, 4.4% hits | AID 504333, 2011; further: on the % scale 0 is the no-effect control and ±100 the full control effect; nearly all actives have a fitted effect of over 60% in size
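Protein-peptide AlphaScreen: BAZ2B 50 nM, b-H3K14Ac 50 nM, 1x PBS pH 7.4 + 0.01% Tween-20. Preincubation 30 min RT; cpd 30 min RT (top 110 uM); beads 20 min RT, light-protected.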
L3MBTL1 inh = qHTS Assay for the Inhibitors of L3MBTL1; Potency, µM (highest dose often 57.1 µM), for inactives: top-dose activity, negative = inhibition, usual class: inhibitors; AlphaScreen L3MBTL1–H3K9me1 peptide binding; AID 485360, 2010; Lethal(3)malignant brain tumor-like protein 1 (Homo sapiens), Q9Y468; 230,000 compounds, 0.66% hits; further: on the % scale 0 is the no-effect control and ±100 the full control effect; nearly all actives have a fitted effect of over 60% in size
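AlphaScreen proximity signal between nickel-chelate acceptor and streptavidin donor beads (final 10 ug/mL) reports binding of 50 nM L3MBTL1 to 75 nM biotin-H3 K9me1 peptide; complex incubated with compounds 30 min at room temperature; cefsulodin titration as control.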
G9a inh = qHTS Assay for Inhibitors of Histone Lysine Methyltransferase G9a | Histone-lysine N-methyltransferase EHMT2 (Homo sapiens), Q96KQ7 | G9a H3K9 monomethylation, AlphaScreen, 2 h | Potency, µM (top dose mostly 102 µM), without a hit: at the top dose activity, negative = inhibition, hits mostly inhibitors | 350,000 compounds, 8.8% hits | AID 504332, 2011; further: on the % scale 0 is the no-effect control and ±100 the full control effect; nearly all actives have a fitted effect of over 75% in size
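Enzyme 20 nM + cpd, 15 min RT; add b-H3K9 pep 500 nM / SAM 20 uM; 2 h RT; anti-H3K9me1 Ab 0.5 ug/mL + SA donor / anti-rabbit acceptor beads 20 ug/mL each, 10 min; AlphaScreen read.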
* marks the source's active call; other numbers are inactive results; ? = inconclusive; . = no result given; ! = repeats disagree; [ ] = dose if it differs, or a comment. In the library only some 12% were active in any assay of this set; here they are far more common. The call rests on the fitted dose curve; in most records, active means well fitted curve in the direction sought with a large enough effect; inconclusive means small, poorly fitted or top-dose-only effect, or another doubt; inactive means no such curve, though single readings can be large; an effect the other way counts as inactive or inconclusive. Potency means the concentration at half of the fitted maximal effect.

SMILES | Sfp PPTase inh | HP1b chromo inh | JMJD2A Tudor inh | BAZ2B block | L3MBTL1 inh | G9a inh
S=C(NCCCc1cnc[nH]1)NCCCN(Cc1ccc(Cl)cc1)c1ccc(-c2ccccc2)cn1 | . | ? | 50µM* | . | . | .
O=C1S/C(=C\c2ccc(O)c([N+](=O)[O-])c2)C(=O)N1c1ccccc1Cl | ? | ? | 50µM* | 35µM* | -22% | .
O=C(N/N=C/c1ccc(N2CCOCC2)o1)c1cccc(C(F)(F)F)c1 | 3.5µM* | -2% | ? | 1% | 7% | 8.9µM*
Cc1ccc(-n2c(Cc3ccccc3)nnc2SCc2nc(-c3cccs3)no2)cc1C | . | 6% | -28% | -22% | . | -33%[59 µM]
COc1cc(NC(=O)c2ccc3c(c2)OCO3)ccc1NC(=O)C(C)C | 11% | ? | 79µM* | -1% | 1% | -6%
CCc1ccc(NC(=O)CSc2nnc(C)c(=O)n2N)cc1 | 19% | 31% | 1% | 4% | . | .
Cc1ccc2[nH]c(=O)c(CN(CCCO)Cc3nnnn3Cc3ccccc3)cc2c1 | . | 6%[57 µM] | -4%[57.1 µM] | . | . | .
COCCCNC(=O)Cn1cc(/C=C(\C#N)C(=O)NC2CC2)c2ccccc21 | 11% | 45% | -3% | 4% | -1% | 12%
Cc1ccccc1C(=O)Nc1sc2c(c1C(=O)N1CCCCC1)CCC(C)C2 (stereo not given) | . | 9% | -27% | ? | . | -33%[59 µM]
CCCc1nnc(NC(=O)CCC(=O)N2CCN(CCn3c(C)ccc3C)CC2)s1 | -3% | 14% | -3% | -10% | -8% | 71µM*
COc1ccc(-c2n[nH]c(=S)o2)c(OC)c1 | ? | 52% | 79µM* | -37% | . | ?
COc1c(C=O)cc2c3c1CCCN3CCC2 | 2% | 5% | -20% | -10% | -7% | 1%
O=C(C1=C(O)C(=O)N(Cc2ccco2)C1c1cccs1)c1cccs1 (stereo not given) | -64% | 35% | -4%[57.1 µM] | ? | 0% | ?
C=CCn1c(CCC(=O)O)ccc1-c1ccccc1 | 16% | -5% | ? | ? | . | -16%[12.7 µM]
O=C(CN1CCN(S(=O)(=O)c2ccc(Cl)cc2)CC1)NCC1(N2CCOCC2)CCCCC1 | . | 28% | -17% | 0% | 3% | -10%[12.7 µM]
O=C(COc1ccc(Cl)cc1Cl)NC(=S)Nc1ccccc1C(=O)O | -18% | . | . | ? | 0% | .
CCc1ccc(C2NC(C(=O)O)CS2)cc1 (stereo not given) | -12% | . | . | ? | . | 3.5µM*
COc1ccc(/C=C2/SC(=S)N(Cc3ccccc3)C2=O)cc1O | -10% | -5% | ? | -7% | . | 22%
Cc1cc(Cc2ccc(N)c(C)c2)ccc1N | 5% | -18% | -36% | ? | . | ?
C=CCSc1nccc(-c2nn(-c3ccc(C)cc3)ccc2=O)n1 | -2% | 49% | -17% | -4% | 1% | 50µM*
COc1ccc(CN2C(=O)N(c3ccccc3)C(=O)C2c2ccccc2)cc1COc1ccc(NC(C)=O)cc1 (stereo not given) | . | 13% | -29% | . | . | .
Cc1cc(C(=O)CSc2cccc[n+]2[O-])c(C)n1-c1ccc(Br)cc1 | -13% | . | . | 50µM* | -24% | 35µM*
CCOc1ccc(OCc2cccc(C(=O)Nc3ccc(CN4CCCCC4)cc3)c2)cc1 | 13µM* | ? | ? | ? | -11% | 20µM*
O=C(N/N=C/c1ccncc1)c1ccccc1[N+](=O)[O-] | 3% | 39% | -6% | -16% | . | 10%[59 µM]
Cc1cccc(NS(=O)(=O)c2nnc(NC(=O)C3CCCCC3)s2)c1 | 14% | 34% | -15% | 6.3µM*! | 4% | 8.9µM*!
CCOc1ccc(C2c3c(ncn(-c4ccccc4)c3=N)Oc3ccc4ccccc4c32)cc1OCC (stereo not given) | . | . | 40µM* | . | . | .
Cc1cn2c(=O)cc(COC(=O)c3cccc(NC(=O)C(C)Oc4ccccc4)c3)nc2s1 (stereo not given) | . | 11% | -15% | -5% | . | 23%[59 µM]

Assay outcomes deposited in PubChem by National Center for Advancing Translational Sciences (NCATS).
